Reference: PubChem BioAssay AID651744 (Broad Institute, 2012)
Hit rate of the full screen: of about 5,600 compounds, about 3,100 (55%) were called active. Another 3% or so got no clear call; they are omitted. So high a share suggests a set chosen from earlier hits. Only a sample is shown. Values without a mark were called inactive.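 How the source made its calls: active means mean loss of cell viability signal at or above a set limit, and enough replicates individually reaching it; inconclusive means meets only the mean limit or only the replicate share; inactive means meets neither condition.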

assay: viability loss of mouse 3T3 cells – cell-based, cherry-pick, single point, set 2, cytotoxicity control, confirmation (AID 651744); settings: NIH/3T3 viability, CellTiter-Glo ATP luminescence, 90 h; at 24.9 µM; hits give high values;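 further: 0% = median of neutral control wells and 100% = median of positive control wells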

For `Cc1noc(C)c1S(=O)(=O)N(C)C[C@H]1Oc2ccc(N(C)C)cc2CC(=O)N([C@H](C)CO)C[C@@H]1C`, which inhibition is on record?
Its inhibition is -3.27%.

With `CCC(=O)N1CCCCN2[C@H](C1)[C@@H](c1ccc(/C=C/c3ccccc3)cc1)[C@@H]2CO` as the compound, how does the inhibition read?
The inhibition was 103% (active).

For `Cc1ccc(-c2ccc([C@H]3[C@H](CO)N4CCCCN(Cc5cncnc5)C[C@@H]34)cc2)cc1`, which inhibition is on record?
The inhibition was 64.8% (active).

Which inhibition does the source give for `O=S(=O)(c1ccc(F)cc1)N1CCCCN2[C@H](C1)[C@H](c1ccc(C3=CCCCC3)cc1)[C@@H]2CO` here?
Its inhibition is 105% (active).

With `COc1cccc(S(=O)(=O)N2CCCCN3[C@H](C2)[C@H](c2ccc(C#CC(C)C)cc2)[C@@H]3CO)c1` as the compound, how does the inhibition read?
Its inhibition is 26.4%.

With `CC(C)NC(=O)N(C)C[C@H]1OCc2cn(nn2)CCCC(=O)N([C@@H](C)CO)C[C@H]1C` as the compound, how does the inhibition read?
The inhibition was -9.15%.

With `COc1ccc(CN(C)C[C@H]2Oc3ccc(NS(=O)(=O)c4ccc(Cl)cc4)cc3CC(=O)N([C@@H](C)CO)C[C@H]2C)cc1` as the compound, how does the inhibition read?
Its inhibition is 36.9% (active).

Which inhibition does the source give for `Cc1ccc(-c2ccc3c(c2)O[C@H](CN(C)C)[C@@H](C)CN([C@H](C)CO)S3(=O)=O)cc1` here?
Its inhibition is 25.3% (active).

With `C[C@H](CO)N1C[C@H](C)[C@H](CN(C)C(=O)Nc2ccc(C(F)(F)F)cc2)OCCCC[C@H](C)Oc2ccc(NC(=O)C3CCCCC3)cc2C1=O` as the compound, how does the inhibition read?
The inhibition was -9.18%.

With `COc1ccc(S(=O)(=O)N2CCCCN3[C@H](C2)[C@H](c2ccc(C#CCC(C)C)cc2)[C@@H]3CO)cc1` as the compound, how does the inhibition read?
Its inhibition is 64.2% (active).

With `O=C(C1CCC1)N1CCCCN2[C@H](CO)[C@H](c3ccc(-c4cccc(F)c4)cc3)[C@@H]2C1` as the compound, how does the inhibition read?
Its inhibition is 1.34%.

Which inhibition does the source give for `Cc1ccc(-c2cnc3c(c2)C(=O)N([C@@H](C)CO)C[C@@H](C)[C@H](CN(C)Cc2ccccc2F)O3)cc1` here?
Its inhibition is 92.5% (active).

With `O=C(CN1CCOCC1)N1CCCCN2[C@@H](CO)[C@H](c3ccc(/C=C/c4ccccc4)cc3)[C@@H]2C1` as the compound, how does the inhibition read?
Its inhibition is 92.5% (active).

With `CCS(=O)(=O)N1CCCCN2[C@@H](CO)[C@@H](c3ccc(-c4ccccc4)cc3)[C@@H]2C1` as the compound, how does the inhibition read?
Its inhibition is 49.5% (active).

For `COc1ccc(S(=O)(=O)Nc2ccc3c(c2)C(=O)N([C@H](C)CO)C[C@@H](C)[C@@H](CN(C)CC2CCCCC2)OCCCC[C@@H](C)O3)cc1`, which inhibition is on record?
The inhibition was 107% (active).

Which inhibition does the source give for `C[C@H]1CN([C@@H](C)CO)C(=O)Cc2cc(NC(=O)Cc3cn(C)c4ccccc34)ccc2O[C@@H]1CN(C)Cc1ccc(C(F)(F)F)cc1` here?
Its inhibition is 69.9% (active).

With `C[C@H]1CCCCO[C@H](CN(C)Cc2ccccc2)[C@@H](C)CN([C@@H](C)CO)C(=O)c2cc(NC(=O)NC3CCCCC3)ccc2O1` as the compound, how does the inhibition read?
The inhibition was 102% (active).

For `C[C@@H]1CCCCO[C@@H](CN(C)Cc2ccc(C(F)(F)F)cc2)[C@@H](C)CN([C@H](C)CO)C(=O)c2cc(NC(=O)Nc3ccccc3)ccc2O1`, which inhibition is on record?
The inhibition was -8.84%.

With `CC(=O)N1CC[C@@H]2[C@H](CO)Nc3ccc(C#Cc4ccccc4F)cc3[C@@H]21` as the compound, how does the inhibition read?
Its inhibition is 33.2% (active).

With `O=C(NCC1CCCCC1)[C@H]1[C@H](CO)[C@H]2Cn3c(cccc3=O)[C@H]2N1C(=O)CC1CC1` as the compound, how does the inhibition read?
Its inhibition is 2.76%.

With `O=C(C1CCCC1)N1CCCCN2[C@@H](CO)[C@H](c3ccc(-c4cccc(F)c4)cc3)[C@@H]2C1` as the compound, how does the inhibition read?
Its inhibition is 105% (active).

For `C[C@@H]1CCCCO[C@H](CN(C)Cc2ccccc2)[C@H](C)CN([C@H](C)CO)C(=O)c2cc(NS(=O)(=O)c3ccc(Cl)cc3)ccc2O1`, which inhibition is on record?
Its inhibition is 104% (active).

For `COc1ccc(S(=O)(=O)Nc2ccc3c(c2)C(=O)N([C@@H](C)CO)C[C@H](C)[C@H](CN(C)Cc2ccc(C(F)(F)F)cc2)O3)cc1`, which inhibition is on record?
Its inhibition is 35.2% (active).

For `C[C@@H]1CN([C@H](C)CO)C(=O)c2cc(NS(=O)(=O)c3cccs3)ccc2O[C@@H](C)CCCCO[C@H]1CN(C)Cc1ccc(C(F)(F)F)cc1`, which inhibition is on record?
The inhibition was 103% (active).

Which inhibition does the source give for `Cc1ccccc1S(=O)(=O)N1CC[C@H]2[C@H](CO)Nc3ccc(-c4cccc(F)c4)cc3[C@H]21` here?
The inhibition was 105% (active).

For `C[C@@H]1CN([C@H](C)CO)C(=O)c2cc(NS(=O)(=O)c3ccc(Cl)cc3)ccc2O[C@@H](C)CCCCO[C@H]1CN(C)Cc1ccccc1`, which inhibition is on record?
The inhibition was 103% (active).

With `C[C@@H]1CN([C@H](C)CO)S(=O)(=O)c2ccc(C3=CCCC3)cc2O[C@H]1CN(C)Cc1ccccc1F` as the compound, how does the inhibition read?
The inhibition was 106% (active).

With `CCC(=O)N1CCCCN2[C@H](C1)[C@@H](c1ccc(-c3ccc(F)cc3)cc1)[C@@H]2CO` as the compound, how does the inhibition read?
The inhibition was 48.8% (active).

Which inhibition does the source give for `COc1ccc(S(=O)(=O)Nc2ccc3c(c2)C(=O)N([C@H](C)CO)C[C@H](C)[C@H](CN(C)Cc2ccc(C(F)(F)F)cc2)O3)cc1` here?
Its inhibition is 97.6% (active).

With `C[C@@H]1CCCCO[C@H](CN(C)S(=O)(=O)c2ccc(Cl)cc2)[C@H](C)CN([C@@H](C)CO)C(=O)c2cc(NS(=O)(=O)c3cccs3)ccc2O1` as the compound, how does the inhibition read?
Its inhibition is -8.7%.

For `COc1ccc(NC(=O)N(C)C[C@@H]2OCCCC[C@@H](C)Oc3ccc(NS(=O)(=O)c4ccc(Cl)cc4)cc3C(=O)N([C@H](C)CO)C[C@H]2C)cc1`, which inhibition is on record?
Its inhibition is -14.7%.

For `CCCC#Cc1ccc([C@@H]2[C@@H](C#N)N(C(=O)C3CCCC3)[C@@H]2CO)cc1`, which inhibition is on record?
Its inhibition is 23.7%.

Which inhibition does the source give for `C[C@@H]1CCCCO[C@H](CN(C)S(=O)(=O)c2cccs2)[C@H](C)CN([C@H](C)CO)C(=O)c2cc(NS(=O)(=O)c3ccc(F)cc3)ccc2O1` here?
Its inhibition is -27.9%.

With `N#Cc1cccc(-c2ccc([C@H]3[C@H](CO)N4CCCCN(C(=O)Nc5cccc(F)c5)C[C@@H]34)cc2)c1` as the compound, how does the inhibition read?
Its inhibition is 105% (active).

With `C[C@H](CO)N1C[C@H](C)[C@H](CN(C)Cc2cccnc2)Oc2cc(C#CC3CCCC3)ccc2S1(=O)=O` as the compound, how does the inhibition read?
The inhibition was 104% (active).

With `C[C@@H]1CN([C@H](C)CO)C(=O)c2cccc(NC(=O)c3ccc(-c4nccs4)cc3)c2O[C@@H]1CN(C)C(=O)Nc1ccc(C(F)(F)F)cc1` as the compound, how does the inhibition read?
Its inhibition is 44% (active).

Which inhibition does the source give for `Cc1ccccc1-c1ccc([C@H]2[C@H]3CN(S(=O)(=O)c4ccc(F)cc4)CCCCN3[C@H]2CO)cc1` here?
The inhibition was 103% (active).

Which inhibition does the source give for `C[C@H](CO)N1C[C@H](C)[C@H](CN(C)C(=O)C2CCCCC2)Oc2ncc(C#Cc3cccc(F)c3)cc2C1=O` here?
The inhibition was 92.3% (active).

For `COc1ccccc1-c1ccc2c(c1)O[C@H](CN(C)S(=O)(=O)c1ccc(C)cc1)[C@@H](C)CN([C@H](C)CO)S2(=O)=O`, which inhibition is on record?
Its inhibition is 31.1% (active).

Which inhibition does the source give for `CC(C)C#Cc1ccc2c(c1)O[C@H](CN(C)Cc1ccccc1)[C@H](C)CN([C@@H](C)CO)S2(=O)=O` here?
Its inhibition is 106% (active).
